In general, Inhibition refers to the percentage by which the read-out fell short of the control. A low value points to a response near the control.

Our source for the Inhibition values is ChEMBL document CHEMBL1157539, “Thousands of chemical starting points for antimalarial lead identification” (Nature, 2010).

Each structure is given as a SMILES string.

This assay concerns Plasmodium falciparum. The experiment in a line: GSK_TCMDC: Inhibition of Plasmodium falciparum 3D7 in whole red blood cells, using parasite LDH activity as an index of growth. Test compounds present at 2uM. The class given is functional.
For the compound `CCc1c[nH]c2c(N3CCCC3=O)cc(C(=O)N[C@@H](Cc3ccccc3)[C@H](O)CNC(C)(C)c3cccc(C(F)(F)F)c3)cc12.O=CO`, the Inhibition was found to be 98%.
The result for `COc1ccc2c(=O)c3ccc(OC)cc3[nH]c2c1` reads 93%; that for `CCOC(=O)C(Oc1ccc2ccccc2c1)C(=O)OCC`, 98%.
The result for `COc1ccc(S(=O)(=O)NC2CCN(c3ccnc4cc(Cl)ccc34)C2)cc1.O=C(O)C(F)(F)F` (centres undefined) reads 100%; that for `CC1CN(c2cnn(C/C=C/c3ccc(NC(=O)c4ccc5nonc5c4)cc3)c(=O)c2Cl)CC(C)N1.O=C(O)C(F)(F)F` (centres undefined), 94%.
Consider `CCOc1ccc(Br)cc1/C=C/C(=O)Nc1ccc2c(c1)CN(C)CCC2.O=C(O)C(F)(F)F`, for which the Inhibition amounted to 97%.
The compound `O=C(/C=C/c1ccc(Cl)c(Cl)c1)NCCCCCCN1CCCN(C(=O)Nc2ccc(Cl)c(Cl)c2)CC1` gave an Inhibition of 100%.
`COc1ccc(-c2ccc(NC(=O)c3cccs3)cc2)cc1CN1CCCN(C)CC1.O=C(O)C(F)(F)F` yielded an Inhibition of 100%.
Take `CN1CCCN(Cc2ccc(-c3cccc(NC(=O)c4ccc(C#N)cc4)c3)cc2)CC1.O=C(O)C(F)(F)F`: the Inhibition was found to be 100%.
For `Cc1ccc2nc(C)cc(N/N=C/c3ccccc3[N+](=O)[O-])c2c1` the value was 100%; for `COc1cc2ncnc(NCCc3ccccc3Cl)c2cc1OC`, 88%.
For `Oc1cc(Nc2ccnc3cc(-c4ccc(CN5CCCCC5)o4)c(Cl)cc23)c(Cl)cc1F` the value was 100%.
In turn, `Cl.OC(c1cc(C(F)(F)F)nc2c(F)cccc12)C1CCCCN1` (centres undefined) yielded an Inhibition of 98%.
The result for `CC(=O)c1ccc(Nc2c(C(N)=O)cnc3cc(-c4c(C)noc4C)ccc23)cc1` reads 99%.
